According to PubChem BioAssay (NCI):
The panel holds about 83,000 compounds, 20% with a hit somewhere; the sample as a whole holds those more often.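 Assay: single dose, 48 h. Readout: percent growth (0 = no net growth; negative = cell death). Active: <10.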 Unmarked numbers belong to inactive results. Activity calls are given as the source filed them.

Tests used:
Test in all cases: NCI-60 one-dose screen, 48 h (100 = growth as untreated, 0 = no growth, -100 = all killed)
[1] = system: HCT-15 colon; details: 10 µM
[2] = system: HT29 colon; details: 10 µM
[3] = system: SNB-75 CNS; details: 10 µM
[4] = system: U251 CNS; details: 10 µM
[5] = system: PC-3 prostate; details: 10 µM
[6] = system: SK-MEL-5 melanoma; details: 10 µM
[7] = system: UACC-62 melanoma; details: 10 µM unless noted
[8] = system: LOX IMVI melanoma; details: 10 µM
[9] = system: SK-MEL-28 melanoma; details: 10 µM
[10] = system: SK-MEL-2 melanoma; details: 10 µM
[11] = system: EKVX NSCLC; details: 10 µM
[12] = system: SN12C renal; details: 10 µM
[13] = system: TK-10 renal; details: 10 µM unless noted
[14] = system: ACHN renal; details: 10 µM
[15] = system: CAKI-1 renal; details: 10 µM
[16] = system: A498 renal; details: 10 µM
[17] = system: CCRF-CEM leukemia; details: 10 µM
[18] = system: MOLT-4 leukemia; details: 10 µM
[19] = system: UO-31 renal; details: 10 µM
[20] = system: SNB-19 CNS; details: 10 µM

SMILES	growth [1]	growth [2]	growth [3]	growth [4]	growth [5]	growth [6]	growth [7]	growth [8]	growth [9]	growth [10]	growth [11]	growth [12]	growth [13]	growth [14]	growth [15]	growth [16]	growth [17]	growth [18]	growth [19]	growth [20]
OCCN(CCO)C(=S)S	104%	113%	129%	102%	104%	94.8%	91.7%	107%	113%	121%	96.3%	102%	110%	109%	93.1%	114%	104%	121%	–	–
COc1ccccc1NC(=O)C1=C(C)NC(C)=C(C(=O)Nc2ccccc2OC)C1c1cccc([N+](=O)[O-])c1	64.4%	75.8%	74.2%	76%	41.6%	61.5%	54.5%	69.1%	82.2%	79.6%	44.1%	68.4%	97.4%	54.6%	50.1%	128%	64.5%	37.4%	–	–
CN(C)Cc1cc(C(C)(C)CC(C)(C)C)ccc1O	79.4%	99.9%	79.9%	90.8%	84.1%	100%	99.5%	94.9%	109%	71.1%	98.4%	–	99.8%	82.4%	–	116%	99.6%	86.4%	76.2%	–
CCCCCCCCCCCCCC(=O)Oc1ccc[nH]c1=O	85.8%	91.9%	110%	96.3%	86.9%	–	88.7%	44.1%	109%	115%	83.4%	98.1%	84.2%	–	84.5%	94.5%	75.5%	98.6%	–	–
CNC(=S)NC(C)(C)C	106%	101%	146%	97%	89.9%	–	94%	105%	108%	122%	96.2%	102%	96.8%	108%	92.6%	112%	88.6%	106%	–	–
COc1cccc(COC(=O)Nc2ccccc2)c1OC	85.4%	105%	84.1%	–	–	98.2%	94.4%	103%	102%	–	–	96.9%	107%	104%	88.5%	105%	–	100%	99.5%	101%
COC(=O)c1cc(-c2ccc(Cl)c(Cl)c2)[nH]c(=O)c1C#N	96.3%	107%	99.2%	97.3%	102%	98.9%	90.9%	101%	100%	120%	94.4%	93.7%	103%	94.8%	87.5%	125%	104%	107%	–	–
CS(=O)CC1=NC(=N)N=C1CS(C)=O (centres undefined)	102%	109%	97.7%	98.1%	98.7%	99.3%	98.4%	96.7%	108%	115%	98.7%	101%	101%	107%	92.9%	104%	108%	107%	–	–
c1csc(-c2cc(-c3cc(-c4cccs4)[nH]n3)n[nH]2)c1	98.9%	106%	128%	106%	87.3%	99.2%	84.4%	87.2%	105%	132%	64.8%	97.4%	162%	–	79.6%	139%	66.1%	97.7%	–	–
CCOC(=O)c1cc(/C=C/c2ccc(Cl)cc2Cl)on1	-66.1% (active)	1.53% (active)	58.9%	6.71% (active)	44%	92.3%	48.7%	-90.1% (active)	86.1%	109%	45.2%	70.8%	155%	2.04% (active)	42.9%	133%	19%	32.5%	–	–
CC(=O)c1ccc(N=C(C#N)C2=C(O)c3ccccc3C2=O)cc1	113%	98.7%	78.8%	–	100%	–	109%	–	113%	–	–	103%	129%	–	105%	88.1%	104%	92.1%	90.8%	101%
COc1ccc(Oc2c(I)cc(CC(NC(C)=O)C(=O)O)cc2I)cc1 (centres undefined)	96.6%	85.2%	87.1%	86.5%	69.5%	60.7%	73.5%	70%	103%	102%	67.9%	83.8%	113%	97.6%	57.4%	79.7%	78.4%	60.9%	71.7%	–
Cc1ccc(C)n1-c1ccsc1C(=O)NNC(=O)C(Cl)Cl	103%	106%	104%	107%	88.5%	94.8%	93.4%	81.7%	112%	–	92.5%	98.6%	112%	104%	93.3%	101%	85.3%	118%	–	–
Cc1cc(C)c(CC(=O)O)c(C)c1	100%	99.4%	93.2%	103%	103%	–	108%	96.5%	124%	–	98.3%	113%	106%	102%	93.3%	84.4%	103%	98.5%	94.3%	–
CCCCNC(=O)C(=O)NCCCC	105%	120%	116%	114%	105%	100%	92.6%	102%	112%	123%	95.5%	98.8%	96.4%	110%	91.8%	114%	101%	129%	–	–
COc1ccccc1C1OC2=Nc3cc(C)c(C)cc3NC2C1=O (centres undefined)	80.8%	93.1%	-13.2% (active)	53%	82.5%	78.3%	76.2%	72.3%	106%	105%	83.9%	81.2%	55.1%	16.5%	60.3%	–	86.8%	97.8%	–	–
COCCCNC(=O)c1nnn2c1nc(N)c1cc(Cl)ccc12	85.6%	73.4%	70.6%	–	80.6%	–	80%	88.3%	87%	74.2%	–	101%	105%	104%	80.6%	96.4%	–	79.6%	71.7%	102%
CCS(=O)(=O)CCCl	91.8%	110%	123%	102%	99.5%	94.3%	85.1%	81.7%	106%	102%	89.6%	97.8%	96.5%	97.3%	101%	129%	63.6%	89.5%	–	–
c1ccc(/C(=N\N=C(/c2ccccc2)c2cccs2)c2cccs2)cc1	92.4%	95.4%	89%	103%	99.8%	101%	–	88.4%	108%	89.1%	98%	–	104%	89.8%	89.9%	102%	–	91.9%	71.2%	–
